Fluorescein autfl: qHTS Assay for Spectroscopic Profiling in Fluorescein Spectral Region; Compound autofluorescence, 480/540 nm, fluorescein-equivalent; hits give high values; max fluorescein-equivalent concentration, M; 0.91% of 59,000 active; in the data active = max fluorescein-equivalent concentration above about 10 nM; inconclusive = between about 1.1 nM and that limit
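Library compounds, added at multiple concentrations to pH 8.0 Tris buffer (100 mM), incubate 15 min at room temperature before CCD imaging at 480 nm excitation and 540 nm emission.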
A488 autofl: qHTS Assay for Spectroscopic Profiling in A488 Spectral Region. max dye equivalency, M. 0.1% of 59,000 active. AID 591, 2007. compound autofluorescence, A488 spectral region, dye equivalency; Compound Type: qHTS ECL - MLSMR
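Compound autofluorescence was read in 100 mM Tris pH 8.0 after 15 min at room temperature, ex 480 nm/em 540 nm. Intensities were converted to A488 dye-equivalent concentration using an on-plate six-point A488 standard curve.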
Rhodamine autofl: qHTS Assay for Spectroscopic Profiling in Rhodamine Spectral Region | 0.05% of 59,000 active | max dye-equivalent concentration, M | Rhodamine-region fluorescence, 547/598 nm, Tris buffer; hits give high values; in the data active = max dye-equivalent concentration above about 11 nM; inconclusive = between about 1.1 nM and that limit
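qHTS spectral profiling of compounds without any target or enzyme present, in pH 8.0 Tris buffer; plates were read after a 15-minute room-temperature incubation using the rhodamine-region filter set.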
TexasRed autofl: qHTS Assay for Spectroscopic Profiling in Texas Red Spectral Region; Compound fluorescence, Texas Red channel, 547/618 nm; hits give high values; max dye-equivalent concentration, M; 0.06% of 59,000 active; AID 587, 2007; in the data active = max dye-equivalent concentration above about 10 nM; inconclusive = between about 1.1 nM and that limit
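Dye-equivalent concentrations come from scaling compound signal (ex 547, em 618 nm) to six Texas Red standard concentrations run on every plate, after 15 min room-temperature incubation in pH 8.0 Tris (100 mM).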
A647 autofl: qHTS Assay for Spectroscopic Profiling in A647 Spectral Region. Compound fluorescence, A647 channel (570/671 nm), Tris buffer. max dye-equivalent concentration, M. 59,000 tested, under 10 active. AID 592, 2007
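Spectral profiling of library compounds in pH 8.0 Tris: 15 min room-temperature incubation, single ex/em pair (570/671 nm), response normalized to Alexa 647 equivalents.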
Resorufin autofl: qHTS Assay for Spectroscopic Profiling in Resorufin Spectral Region; Compound fluorescence, resorufin region 547/598 nm, buffer; hits give high values; max dye-equivalent concentration, M; 0.04% of 59,000 active; AID 588, 2007
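Dye-equivalent concentration values derive from comparing each well's 547/598 nm fluorescence against resorufin standards included on every plate. Incubation was 15 min at room temperature in 100 mM Tris, pH 8.0.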
Numbers stand for hits. Hits are enriched below; roughly 0.96% of the tested compounds scored in any of these assays. Unless noted, the rule behind the calls is not given here.

For CCN(CC)c1ccc2c(c1)OC(N)=C(C#N)C2c1cccnc1 (stereo not given) the results were Fluorescein autfl 4.82e-08M, A488 autofl inconclusive, Rhodamine autofl inactive, TexasRed autofl inactive, A647 autofl inactive and Resorufin autofl inactive.
For COc1ccc(C2=CC(c3ccc(Cl)cc3)n3cnnc3N2)cc1OC (stereo not given) the results were Fluorescein autfl 3.52e-08M, A488 autofl inconclusive, Rhodamine autofl inactive, TexasRed autofl inactive, A647 autofl inactive and Resorufin autofl inactive.
For C[C@@H]1c2ccccc2Cn2cc3c(c21)C(=O)c1cccc(OP(=O)(O)OCc2ccccc2)c1C3=O the results were Fluorescein autfl 8.6e-08M, A488 autofl inconclusive, Rhodamine autofl inactive, TexasRed autofl inactive, A647 autofl inactive and Resorufin autofl inactive.
`O=c1c(O)c(-c2ccc(O)c(O)c2)oc2c(OC[C@H]3O[C@@H](O)[C@@H](O)[C@H](O)[C@@H]3O)c(O)cc(O)c12` gave Fluorescein autfl inactive, A488 autofl inactive, Rhodamine autofl inactive, TexasRed autofl inactive, A647 autofl inactive and Resorufin autofl inactive.
Fc1ccc(Nc2ncnc3ccc(-c4ccoc4)cc23)cc1 was read as Fluorescein autfl inactive, A488 autofl inactive, Rhodamine autofl inactive, TexasRed autofl inactive, A647 autofl inactive and Resorufin autofl inactive.
FC(F)(F)c1nc2ncc(Cl)cc2[nH]1 was read as Fluorescein autfl inactive, A488 autofl inactive, Rhodamine autofl inactive, TexasRed autofl inactive, A647 autofl inactive and Resorufin autofl inactive.
CC(=O)NCCNc1ncnc2ccc(-c3ccccc3C#N)cc12 was read as Fluorescein autfl inactive, A488 autofl inactive, Rhodamine autofl inactive, TexasRed autofl inactive, A647 autofl inactive and Resorufin autofl inactive.
For CCCCn1c2nc3ccccc3nc2c2c(=O)n(CCC)cnc21 the results were Fluorescein autfl inactive, A488 autofl inactive, Rhodamine autofl inactive, TexasRed autofl inconclusive, A647 autofl inactive and Resorufin autofl inactive.
`COc1cc2nc(N3CC=[N+](C(=O)c4ccco4)CC3)nc(N)c2cc1OC` gave Fluorescein autfl inactive, A488 autofl inactive, Rhodamine autofl inactive, TexasRed autofl inactive, A647 autofl inactive and Resorufin autofl inactive.
Cc1ccccc1/C=C\C1=NCCN1 was read as Fluorescein autfl inconclusive, A488 autofl inactive, Rhodamine autofl inactive, TexasRed autofl inactive, A647 autofl inactive and Resorufin autofl inactive.
CCOC(=O)C1CCCN(c2nc3ccccc3nc2C(C#N)C(=O)OCC)C1 (stereo not given) was read as Fluorescein autfl 1.09e-08M, A488 autofl inactive, Rhodamine autofl inactive, TexasRed autofl inactive, A647 autofl inactive and Resorufin autofl inactive.
For CCN(CC)CCN1C(=O)c2cccc3cc(N)cc(c23)C1=O the results were Fluorescein autfl 3.89e-08M, A488 autofl inconclusive, Rhodamine autofl inactive, TexasRed autofl inactive, A647 autofl inactive and Resorufin autofl inactive.
Screening O=C(c1ccncc1)N1CCC[C@@]2(CCN(c3ccccc3)C2)C1 returned Fluorescein autfl inactive, A488 autofl inactive, Rhodamine autofl inactive, TexasRed autofl inactive, A647 autofl inactive and Resorufin autofl inactive.
`Cc1cc(=O)oc2c(CN3CCC(C)CC3)c(O)c(Cl)cc12` gave Fluorescein autfl 1.1e-08M, A488 autofl inactive, Rhodamine autofl inconclusive, TexasRed autofl inactive, A647 autofl inactive and Resorufin autofl inactive.
`Cc1ccc(/C=c2\sc3nc(-c4cccs4)nn3c2=O)o1` gave Fluorescein autfl 1.29e-08M, A488 autofl inactive, Rhodamine autofl inactive, TexasRed autofl inconclusive, A647 autofl inactive and Resorufin autofl inactive.
For Cc1ccc(/C=c2\sc3nc(-c4ccco4)nn3c2=O)o1 the results were Fluorescein autfl 1.5e-08M, A488 autofl inactive, Rhodamine autofl inactive, TexasRed autofl inactive, A647 autofl inactive and Resorufin autofl inactive.
For CCOC(=O)C1CCCN(c2nc3ccccc3nc2C(C#N)C(=O)OCCOC)C1 (stereo not given) the results were Fluorescein autfl inconclusive, A488 autofl inactive, Rhodamine autofl inactive, TexasRed autofl inactive, A647 autofl inactive and Resorufin autofl inactive.
Screening O=c1oc2c3c4c(cc2c(C(F)(F)F)c1CCN1CCOCC1)CCCN4CCC3 returned Fluorescein autfl 4.6e-08M, A488 autofl inconclusive, Rhodamine autofl inactive, TexasRed autofl inconclusive, A647 autofl inactive and Resorufin autofl inactive.
For CC(C)c1nnc(NC(=O)CCC(=O)NCc2ccc3c(c2)OCO3)s1 the results were Fluorescein autfl 1.28e-07M, A488 autofl inconclusive, Rhodamine autofl inactive, TexasRed autofl inactive, A647 autofl inactive and Resorufin autofl inactive.
Screening COc1cccc(OC)c1OCCNC[C@@H]1CSc2ccccc2O1 returned Fluorescein autfl inactive, A488 autofl inactive, Rhodamine autofl inactive, TexasRed autofl inactive, A647 autofl inactive and Resorufin autofl inactive.
For c1ccc(-c2nnc(Cn3c4ccccc4c4nc5ccccc5nc43)o2)cc1 the results were Fluorescein autfl inconclusive, A488 autofl inactive, Rhodamine autofl inactive, TexasRed autofl inactive, A647 autofl inactive and Resorufin autofl inactive.
Screening CCCOc1cc(N)ccc1C(=O)OCCN(CC)CC returned Fluorescein autfl inconclusive, A488 autofl inactive, Rhodamine autofl inactive, TexasRed autofl inactive, A647 autofl inactive and Resorufin autofl inactive.
Screening CC(=O)OCC(=O)NCc1ccc2c(c1)OCO2 returned Fluorescein autfl inconclusive, A488 autofl inactive, Rhodamine autofl inactive, TexasRed autofl inactive, A647 autofl inactive and Resorufin autofl inactive.
For COc1ccc(C2CNC(=O)C2)cc1OC1CCCC1 (stereo not given) the results were Fluorescein autfl 1.1e-08M, A488 autofl inactive, Rhodamine autofl inactive, TexasRed autofl inactive, A647 autofl inactive and Resorufin autofl inactive.

From PubChem
